# Data reported in PubChem BioAssay (EPA / NIEHS).
# Values joined by “and” are separate entries in the source; they are usually repeats but may differ in a detail not shown here. Equal values may be shown once. Inconclusive results are not listed. Some compounds were tested as several samples or in several runs, with calls that do not always agree. Active and inactive are the calls of the source. The calls were made as follows, unless noted: active = hit-call score of the fitted dose curve at least 0.9, where 1 is the maximum; inactive = score below 0.9.
# How the values were obtained:
# [1] = read-out: E-selectin (Homo sapiens) (UniProt P16581); assay: BSK_SAg_Eselectin: BioMAP Diversity Plus: SAg Assay for Eselectin Biomarker Activity (AID 2283091); settings: primary human HUVEC with PBMC; actives raise or lower the signal
# Procedure, shortened: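 Endpoint values derive from bidirectional fitting relative to DMSO, using ELISA-measured E-selectin in a human vascular co-culture (umbilical vein endothelium plus PBMC) sampled 24 h after dosing.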
# [2] = read-out: Monokine induced gamma interferon (MIG), CXCL9 (gene 4283); assay: BSK_SAg_MIG: BioMAP Diversity Plus: SAg Assay for Monokine induced gamma interferon (MIG) Biomarker Activity (AID 2283092); settings: primary human HUVEC with PBMC; actives raise or lower the signal
# Procedure, shortened: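 Endothelial cells and PBMC were co-cultured, exposed to test chemicals, and sampled 24 h later. MIG was measured by ELISA, and responses were fitted in both directions relative to DMSO.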
# [3] = BSK_SAg_PBMCCytotoxicity: PBMC Cytotoxicity Assessment in the BioMAP Diversity Plus: SAg Assay (AID 2283093); settings: primary human HUVEC with PBMC;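 also: PBMC viability measured as Alamar Blue reduction fluorescence at 546/580 nm; fitted both ways against DMSO so a hit may be loss or gain of signal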;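 as to AC50: PBMC superantigen activated with SEB plus TSST-1 one hour after compound addition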
# Procedure, shortened: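 Compound added to 75,000 PBMC/well for 1 h; SEB and TSST-1 then added at 20 ng/mL final each; 90 h incubation; Alamar Blue 6 h; read 546/580 nm ex/em. Activity fitted bidirectionally relative to DMSO baseline.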
# [4] = read-out: Interleukin-8 (IL8), CXCL8 (gene 3576); assay: BSK_SAg_IL8: BioMAP Diversity Plus: SAg Assay for Interleukin-8 (IL8) Biomarker Activity (AID 2283094); settings: primary human HUVEC with PBMC; actives raise or lower the signal
# Procedure, shortened: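 ELISA read-out of IL-8 in a primary human vascular co-culture (umbilical vein endothelium plus PBMC), taken 24 h after compound addition. Values derive from bidirectional fits against DMSO negative controls.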
# [5] = BSK_SAg_SRB: Viability Assessment in the BioMAP Diversity Plus: SAg Assay (AID 2283096); settings: primary human HUVEC with PBMC;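 also: cells read one day after compound addition; hits may be either gain or loss of signal compared with DMSO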
# Procedure, shortened: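 Total protein by sulforhodamine B staining, 24 h after dosing, in HUVEC–PBMC co-culture; DMSO-referenced bidirectional fitting.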
# [6] = BSK_SAg_Proliferation: Cell Proliferation Assessment in the BioMAP Diversity Plus: SAg Assay (AID 2283095); settings: primary human HUVEC with PBMC;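 also: relative cell number as total protein by SRB absorbance in sub-confluent culture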
# Procedure, shortened: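 Cells (endothelium plus PBMC, human primary) were dosed with chemical, cultured 96 h, fixed in 10% TCA and stained with 0.1% SRB. Absorbance at 560 nm gave relative protein, fitted bidirectionally relative to DMSO.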
# [7] = biological target: human Caspase 5 (CASP5), CASP5 (gene 838) (UniProt P51878); assay: NVS_ENZ_hCASP5: NovaScreen (NVS) Enzymatic Assay for human Caspase 5 (CASP5) (AID 2283137; active = hit-call score of the fitted dose curve at least 0.9, where 1 is the maximum)
# Procedure, shortened: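 E. coli-derived enzyme, cell-free, 2 h incubation, fluorescence intensity. 25 uM duplicate single-point; hits → concentration series to 50 uM. DMSO baseline, positive/negative controls on every plate.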
# [8] = biological target: human Beta-secretase (BACE), BACE1 (gene 23621) (UniProt P56817); assay: NVS_ENZ_hBACE: NovaScreen (NVS) Enzymatic Assay for human Beta-secretase (BACE) (AID 2283140; active = hit-call score of the fitted dose curve at least 0.9, where 1 is the maximum;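 also: hits are inhibitors that reduce fluorescent substrate signal versus DMSO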)
# Procedure, shortened: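 Compounds were first tested in duplicate at 25 uM, then actives in concentration series, against recombinant BACE1 from SF9 cells. Enzyme activity was measured by fluorescence intensity 1 hour after dosing, with DMSO as negative control.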
# [9] = biological target: human Dual Specificity Protein Phosphatase 3 (DUSP3), DUSP3 (gene 1845) (UniProt P51452); assay: NVS_ENZ_hDUSP3: NovaScreen (NVS) Enzymatic Assay for human Dual Specificity Protein Phosphatase 3 (DUSP3) (AID 2283152; active = hit-call score of the fitted dose curve at least 0.9, where 1 is the maximum;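 also: phosphatase activity of recombinant human DUSP3 on a fluorogenic substrate without cells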)
# Procedure, shortened: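 Cell-free assay with recombinant human DUSP3 and fluorogenic substrate, read by fluorescence intensity. Primary screen ran duplicate at 25 uM; actives followed up in concentration series; loss of signal versus DMSO scored.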
# [10] = biological target: human Ephrin type-A Receptor 1 (EphA1), EPHA1 (gene 2041) (UniProt P21709); assay: NVS_ENZ_hEphA1: NovaScreen (NVS) Enzymatic Assay for human Ephrin type-A Receptor 1 (EphA1) (AID 2283158; active = hit-call score of the fitted dose curve at least 0.9, where 1 is the maximum;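 also: activity is signal loss versus DMSO meaning EphA1 kinase inhibition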)
# Procedure, shortened: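 Here the EphA1 protein is recombinant and the substrate fluorescent, with electrophoretic separation before fluorescence detection at 1 hour. Signal loss against DMSO defines activity; plate controls included; follow-up concentration series reach 50 uM.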
# [11] = biological target: human Matrix Metalloproteinase-9 (MMP9), MMP9 (gene 4318) (UniProt P14780); assay: NVS_ENZ_hMMP9: NovaScreen (NVS) Enzymatic Assay for human Matrix Metalloproteinase-9 (MMP9) (AID 2283190; active = hit-call score of the fitted dose curve at least 0.9, where 1 is the maximum;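 also: cell-free recombinant MMP9 protease activity read by fluorescent substrate signal; active means inhibition seen as loss of fluorescence signal versus DMSO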)
# Procedure, shortened: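 Extracted enzyme, fluorescent substrate, 1 h post-dose read. Single conc 25 uM in duplicate, then concentration series for actives. Activity = signal loss relative to DMSO negative control.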
# [12] = biological target: human Phosphodiesterase 10 (PDE10), PDE10A (gene 10846) (UniProt Q9Y233); assay: NVS_ENZ_hPDE10: NovaScreen (NVS) Enzymatic Assay for human Phosphodiesterase 10 (PDE10) (AID 2283195; active = hit-call score of the fitted dose curve at least 0.9, where 1 is the maximum)
# Procedure, shortened: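 PDE10A, cell-free; 1 h incubation; fluorescence intensity + electrophoretic mobility shift separating substrate/product; DMSO = baseline; 25 uM duplicate primary, CRC up to 50 uM.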
# [13] = biological target: human Phosphoinositide 3-kinase alpha (PI3Ka), PIK3CA (gene 5290) (UniProt P42336); assay: NVS_ENZ_hPI3Ka: NovaScreen (NVS) Enzymatic Assay for human Phosphoinositide 3-kinase alpha (PI3Ka) (AID 2283196; active = hit-call score of the fitted dose curve at least 0.9, where 1 is the maximum)
# Procedure, shortened: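 Fluorescence/mobility-shift readout of substrate conversion by recombinant enzyme, 1 h post-dosing. Primary screen in duplicate at 25 uM; actives (e.g. ≥30% inhibition) retested in singleton concentration-response, top concentration 50 uM.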
# [14] = biological target: human CYP2C9, CYP2C9 (gene 1559) (UniProt P11712); assay: NVS_ADME_hCYP2C9: NovaScreen (NVS) CYP450-related Enzyme Activity (ADME) Assay for human CYP2C9 (AID 2283108; active = hit-call score of the fitted dose curve at least 0.9, where 1 is the maximum)
# Procedure, shortened: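 Fluorescence readout of CYP2C9 activity (SF9-expressed human enzyme) at 0.75 h. The primary screen used 10 uM in duplicate, with concentration-response follow-up for actives; acetonitrile was the negative control.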
# [15] = biological target: Cytochrome P450 2C19 (Homo sapiens) (UniProt P33261); assay: NVS_ADME_hCYP2C19: NovaScreen (NVS) CYP450-related Enzyme Activity (ADME) Assay for human CYP2C19 (AID 2283113; active = hit-call score of the fitted dose curve at least 0.9, where 1 is the maximum;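 also: potency for inhibition seen as loss of fluorescent signal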)
# Procedure, shortened: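 Biochemical CYP2C19 inhibition screen: insect-cell recombinant protein plus fluorescent substrate, 1 h, fluorescence intensity. Acetonitrile defined baseline activity. Single 10 uM concentration in duplicate, with concentration-response follow-up for actives.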
# [16] = biological target: human Esterase Plasma (ES), BCHE (gene 590) (UniProt P06276); assay: NVS_ENZ_hES: NovaScreen (NVS) Enzymatic Assay for human Esterase Plasma (ES) (AID 2283157; active = hit-call score of the fitted dose curve at least 0.9, where 1 is the maximum)
# Procedure, shortened: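 Chemicals were added to plasma-extracted human enzyme in a cell-free format, and activity was read colorimetrically after 0.25 hour. Activity loss was referenced to DMSO; concentration-response top dose was 50 uM.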
# Chain of human Beta-secretase (BACE), BACE1 (gene 23621) (P56817 whole entry, looked up): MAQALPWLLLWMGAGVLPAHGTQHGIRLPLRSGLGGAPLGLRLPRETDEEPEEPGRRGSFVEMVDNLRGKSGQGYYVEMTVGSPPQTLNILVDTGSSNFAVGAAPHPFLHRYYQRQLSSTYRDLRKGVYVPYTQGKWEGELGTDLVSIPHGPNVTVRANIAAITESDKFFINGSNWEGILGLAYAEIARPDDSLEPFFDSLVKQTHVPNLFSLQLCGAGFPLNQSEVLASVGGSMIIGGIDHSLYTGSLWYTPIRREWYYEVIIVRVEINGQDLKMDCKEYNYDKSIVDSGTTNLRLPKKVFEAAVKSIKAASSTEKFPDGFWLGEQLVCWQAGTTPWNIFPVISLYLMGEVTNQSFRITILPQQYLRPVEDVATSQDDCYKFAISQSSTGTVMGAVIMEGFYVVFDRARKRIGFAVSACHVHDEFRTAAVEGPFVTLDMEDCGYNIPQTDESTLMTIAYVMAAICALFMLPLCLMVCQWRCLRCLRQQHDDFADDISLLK
# Chain of human Phosphoinositide 3-kinase alpha (PI3Ka), PIK3CA (gene 5290) (P42336 whole entry, looked up): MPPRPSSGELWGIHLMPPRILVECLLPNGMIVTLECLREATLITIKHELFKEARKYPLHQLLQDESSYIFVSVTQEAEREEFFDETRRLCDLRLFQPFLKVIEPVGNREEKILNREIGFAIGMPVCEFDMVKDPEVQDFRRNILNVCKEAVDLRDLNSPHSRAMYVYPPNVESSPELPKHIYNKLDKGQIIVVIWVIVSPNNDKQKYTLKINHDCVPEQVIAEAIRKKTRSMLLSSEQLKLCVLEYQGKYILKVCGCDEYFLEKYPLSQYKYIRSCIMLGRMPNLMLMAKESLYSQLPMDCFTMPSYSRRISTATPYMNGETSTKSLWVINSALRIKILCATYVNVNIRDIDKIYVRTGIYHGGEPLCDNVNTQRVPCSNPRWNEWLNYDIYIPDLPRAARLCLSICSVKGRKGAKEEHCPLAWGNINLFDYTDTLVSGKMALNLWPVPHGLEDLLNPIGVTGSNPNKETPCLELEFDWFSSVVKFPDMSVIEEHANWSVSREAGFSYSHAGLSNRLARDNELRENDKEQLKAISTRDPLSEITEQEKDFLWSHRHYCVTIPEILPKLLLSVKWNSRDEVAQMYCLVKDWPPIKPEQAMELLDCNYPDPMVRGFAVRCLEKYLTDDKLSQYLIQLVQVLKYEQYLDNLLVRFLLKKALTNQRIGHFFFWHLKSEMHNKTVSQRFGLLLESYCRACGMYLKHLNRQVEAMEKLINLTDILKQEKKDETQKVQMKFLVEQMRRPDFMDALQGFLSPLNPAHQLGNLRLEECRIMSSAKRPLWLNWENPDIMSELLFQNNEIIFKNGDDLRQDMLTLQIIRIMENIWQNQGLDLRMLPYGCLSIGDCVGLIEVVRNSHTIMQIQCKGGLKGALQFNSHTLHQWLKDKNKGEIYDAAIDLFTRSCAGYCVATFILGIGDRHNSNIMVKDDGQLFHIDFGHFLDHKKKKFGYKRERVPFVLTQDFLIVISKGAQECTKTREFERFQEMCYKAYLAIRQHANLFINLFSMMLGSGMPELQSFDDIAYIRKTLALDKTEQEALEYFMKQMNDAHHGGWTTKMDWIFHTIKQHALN
# Chain of human Matrix Metalloproteinase-9 (MMP9), MMP9 (gene 4318) (P14780 whole entry, looked up): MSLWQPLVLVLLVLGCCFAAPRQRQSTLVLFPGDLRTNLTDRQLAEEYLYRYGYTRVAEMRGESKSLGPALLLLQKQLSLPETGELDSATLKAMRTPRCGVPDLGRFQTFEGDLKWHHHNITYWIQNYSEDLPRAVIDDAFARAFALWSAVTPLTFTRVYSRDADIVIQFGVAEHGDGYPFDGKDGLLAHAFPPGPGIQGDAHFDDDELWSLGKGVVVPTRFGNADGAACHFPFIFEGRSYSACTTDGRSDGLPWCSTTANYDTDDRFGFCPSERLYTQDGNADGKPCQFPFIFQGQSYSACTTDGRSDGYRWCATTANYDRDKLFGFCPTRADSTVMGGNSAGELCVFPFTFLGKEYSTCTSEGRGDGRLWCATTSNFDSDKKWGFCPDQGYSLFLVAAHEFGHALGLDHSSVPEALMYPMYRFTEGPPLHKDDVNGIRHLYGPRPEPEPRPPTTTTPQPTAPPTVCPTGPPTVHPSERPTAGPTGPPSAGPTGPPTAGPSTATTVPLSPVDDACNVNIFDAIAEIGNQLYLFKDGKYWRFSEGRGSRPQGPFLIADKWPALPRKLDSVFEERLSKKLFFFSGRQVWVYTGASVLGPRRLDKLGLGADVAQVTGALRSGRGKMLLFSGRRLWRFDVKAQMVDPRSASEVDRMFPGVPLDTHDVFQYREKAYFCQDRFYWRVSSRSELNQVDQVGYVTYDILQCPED
# Chain of human Phosphodiesterase 10 (PDE10), PDE10A (gene 10846) (Q9Y233 whole entry, looked up): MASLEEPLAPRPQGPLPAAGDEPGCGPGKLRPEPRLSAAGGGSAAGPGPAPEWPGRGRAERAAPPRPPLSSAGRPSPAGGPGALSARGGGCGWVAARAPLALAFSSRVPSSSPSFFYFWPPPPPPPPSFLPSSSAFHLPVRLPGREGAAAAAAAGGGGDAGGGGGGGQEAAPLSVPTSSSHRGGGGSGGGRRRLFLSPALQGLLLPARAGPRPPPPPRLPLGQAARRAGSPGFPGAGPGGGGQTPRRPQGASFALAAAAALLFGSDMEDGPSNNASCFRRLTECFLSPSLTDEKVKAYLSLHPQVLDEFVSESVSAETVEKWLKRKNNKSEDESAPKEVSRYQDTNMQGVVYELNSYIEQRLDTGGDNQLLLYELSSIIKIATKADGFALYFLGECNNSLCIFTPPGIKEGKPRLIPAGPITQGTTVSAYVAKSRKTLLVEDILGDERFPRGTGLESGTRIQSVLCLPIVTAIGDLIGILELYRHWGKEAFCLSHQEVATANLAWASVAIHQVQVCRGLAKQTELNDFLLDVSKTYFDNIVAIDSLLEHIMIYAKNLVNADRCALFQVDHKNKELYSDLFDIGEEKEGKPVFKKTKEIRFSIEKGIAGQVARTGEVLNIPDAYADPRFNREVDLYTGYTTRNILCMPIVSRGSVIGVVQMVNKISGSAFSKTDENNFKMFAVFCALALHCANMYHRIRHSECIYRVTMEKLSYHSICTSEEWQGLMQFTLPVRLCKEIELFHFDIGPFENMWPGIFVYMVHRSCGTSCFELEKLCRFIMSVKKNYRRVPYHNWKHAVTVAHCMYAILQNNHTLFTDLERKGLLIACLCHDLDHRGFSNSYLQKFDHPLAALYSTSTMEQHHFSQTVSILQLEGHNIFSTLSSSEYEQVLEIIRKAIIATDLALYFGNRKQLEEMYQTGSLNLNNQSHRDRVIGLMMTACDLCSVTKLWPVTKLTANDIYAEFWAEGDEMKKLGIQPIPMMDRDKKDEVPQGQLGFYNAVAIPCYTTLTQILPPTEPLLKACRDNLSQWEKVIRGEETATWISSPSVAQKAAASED
# Chain of E-selectin (Homo sapiens) (P16581 whole entry, looked up): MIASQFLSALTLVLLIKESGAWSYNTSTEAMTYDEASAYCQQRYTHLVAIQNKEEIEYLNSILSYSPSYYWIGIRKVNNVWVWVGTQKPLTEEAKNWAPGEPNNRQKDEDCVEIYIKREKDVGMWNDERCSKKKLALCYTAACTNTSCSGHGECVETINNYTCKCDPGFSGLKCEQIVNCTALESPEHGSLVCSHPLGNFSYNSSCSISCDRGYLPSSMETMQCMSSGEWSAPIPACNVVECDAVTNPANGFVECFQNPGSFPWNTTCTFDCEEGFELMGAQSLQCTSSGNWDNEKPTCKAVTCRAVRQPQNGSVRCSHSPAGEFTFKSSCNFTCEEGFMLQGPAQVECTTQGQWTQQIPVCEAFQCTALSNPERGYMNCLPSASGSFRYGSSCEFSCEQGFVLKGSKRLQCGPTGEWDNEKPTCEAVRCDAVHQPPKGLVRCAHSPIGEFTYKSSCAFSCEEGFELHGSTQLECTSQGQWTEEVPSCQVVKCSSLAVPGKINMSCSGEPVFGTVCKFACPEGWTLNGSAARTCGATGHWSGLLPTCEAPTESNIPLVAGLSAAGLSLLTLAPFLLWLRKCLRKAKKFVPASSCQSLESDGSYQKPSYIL
# Chain of human Ephrin type-A Receptor 1 (EphA1), EPHA1 (gene 2041) (P21709 whole entry, looked up): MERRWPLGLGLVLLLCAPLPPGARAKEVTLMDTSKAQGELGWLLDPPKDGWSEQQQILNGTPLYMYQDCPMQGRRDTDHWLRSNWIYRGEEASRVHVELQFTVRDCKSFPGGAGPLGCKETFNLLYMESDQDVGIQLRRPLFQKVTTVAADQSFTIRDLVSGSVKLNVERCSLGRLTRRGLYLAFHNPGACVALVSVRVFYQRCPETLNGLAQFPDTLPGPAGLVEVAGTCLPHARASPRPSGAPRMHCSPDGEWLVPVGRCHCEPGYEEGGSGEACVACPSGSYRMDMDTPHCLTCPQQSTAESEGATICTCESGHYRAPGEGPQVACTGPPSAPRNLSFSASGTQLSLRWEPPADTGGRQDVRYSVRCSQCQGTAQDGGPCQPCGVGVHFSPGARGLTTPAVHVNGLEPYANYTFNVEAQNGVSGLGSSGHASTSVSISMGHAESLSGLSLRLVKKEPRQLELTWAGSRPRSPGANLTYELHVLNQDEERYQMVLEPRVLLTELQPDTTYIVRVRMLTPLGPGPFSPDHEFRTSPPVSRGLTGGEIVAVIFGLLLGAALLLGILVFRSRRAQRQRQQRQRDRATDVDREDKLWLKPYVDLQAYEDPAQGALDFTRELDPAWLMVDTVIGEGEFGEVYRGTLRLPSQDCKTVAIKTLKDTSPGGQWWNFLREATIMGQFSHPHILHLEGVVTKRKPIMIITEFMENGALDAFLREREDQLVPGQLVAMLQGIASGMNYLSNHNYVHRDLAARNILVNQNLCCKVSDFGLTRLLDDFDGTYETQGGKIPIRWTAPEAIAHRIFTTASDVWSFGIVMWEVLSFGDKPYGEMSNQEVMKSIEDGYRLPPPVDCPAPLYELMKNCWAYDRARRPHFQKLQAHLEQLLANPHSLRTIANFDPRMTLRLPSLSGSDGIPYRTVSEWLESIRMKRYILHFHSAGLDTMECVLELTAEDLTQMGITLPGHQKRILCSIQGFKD
smiles,measurement,setting,value
CCCCCCCCCC=O,AC50,[1],33.6 µM (active)
same,outcome,[2],inactive
same,outcome,[3],inactive
same,outcome,[4],inactive
same,outcome,[5],inactive
CCCCC/C=C/C=C/C=O,AC50,[1],28.3 µM (active)
same,AC50,[2],35.6 µM (active)
same,AC50,[3],20 µM (active)
same,AC50,[6],14.2 µM (active)
same,AC50,[5],31.5 µM (active)
same,AC50,[7],0.627 µM (active)
same,AC50,[8],25 µM (active)
same,AC50,[9],9.31 µM (active)
same,outcome,[10],inactive
same,AC50,[11],25 µM (active)
same,outcome,[12],inactive
same,outcome,[13],inactive
Cc1ccc2n[nH]nc2c1,outcome,[1],inactive
same,outcome,[2],inactive
same,outcome,[3],inactive
same,outcome,[4],inactive
same,outcome,[6],inactive
same,outcome,[5],inactive
CC(=O)/C=C/C1=C(C)CCCC1(C)C,outcome,[1],inactive
same,outcome,[2],inactive
same,outcome,[3],inactive
same,outcome,[4],inactive
same,outcome,[6],inactive
same,outcome,[5],inactive
same,outcome,[13],inactive
CCCCC(CC)COC(=O)/C=C\C(=O)OCC(CC)CCCC (centres undefined),outcome,[1],inactive
same,outcome,[2],inactive
same,outcome,[3],inactive
same,outcome,[5],inactive
O=C=NC1CCC(CC2CCC(N=C=O)CC2)CC1 (centres undefined),outcome,[1],inactive
same,outcome,[2],inactive
same,AC50,[3],13.3 µM (active)
same,outcome,[4],inactive
same,outcome,[5],inactive
same,AC50,[8],8.32 µM (active)
same,AC50,[11],2.17 µM (active)
same,outcome,[12],inactive
same,outcome,[13],inactive
C=C[Si](OCC)(OCC)OCC,outcome,[1],inactive
same,outcome,[2],inactive
same,outcome,[3],inactive
same,outcome,[5],inactive
CCCCCCCCC=O,outcome,[1],inactive
same,outcome,[2],inactive
same,outcome,[3],inactive
same,outcome,[5],inactive
CC(C)Oc1ccccc1O,outcome,[1],inactive
same,outcome,[2],inactive
same,outcome,[3],inactive
same,outcome,[6],inactive
same,outcome,[5],inactive
same,outcome,[10],inactive
CC1COc2ccccc2N1C(=O)C(Cl)Cl (centres undefined),AC50,[1],13.3 µM (active)
same,outcome,[2],inactive
same,outcome,[3],inactive
same,outcome,[4],inactive
same,AC50,[5],10.3 µM (active)
same,outcome,[10],inactive
Cc1cc(C2(c3cc(C)c(O)cc3C)OS(=O)(=O)c3ccccc32)c(C)cc1O,outcome,[1],inactive
same,outcome,[2],inactive
same,AC50,[3],27.3 µM (active)
same,outcome,[3],inactive
same,outcome,[5],inactive
O=C(O)c1cn(C2CC2)c2cc(N3CCNCC3)c(F)cc2c1=O,outcome,[1],inactive
same,outcome,[2],inactive
same,outcome,[3],inactive
same,outcome,[6],inactive
same,outcome,[5],inactive
NCCNCCN,outcome,[1],inactive
same,outcome,[2],inactive
same,outcome,[3],inactive
same,outcome,[5],inactive
C=C(C)C(=O)O[C@H]1C[C@@H]2CC[C@@]1(C)C2(C)C,AC50,[1],34 µM (active)
same,AC50,[2],36.3 µM (active)
same,AC50,[3],33.1 µM (active)
same,AC50,[5],30.9 µM (active)
BrC1CCC(Br)C(Br)CCC(Br)C(Br)CCC1Br (centres undefined),outcome,[1],inactive
same,outcome,[2],inactive
same,AC50,[3],2.03 µM (active)
same,AC50,[5],4.67 µM (active)
Cc1ccc(Nc2ccc(O)c3c2C(=O)c2ccccc2C3=O)cc1,outcome,[1],inactive
same,outcome,[2],inactive
same,outcome,[3],inactive
same,outcome,[4],inactive
same,outcome,[5],inactive
same,AC50,[8],6.25 µM (active)
same,AC50,[11],2.18 µM (active)
C#C[C@]1(O)CC[C@H]2[C@@H]3CCC4=Cc5oncc5C[C@]4(C)[C@H]3CC[C@@]21C,outcome,[1],inactive
same,outcome,[2],inactive
same,outcome,[3],inactive
same,outcome,[6],inactive
same,outcome,[5],inactive
same,outcome,[10],inactive
same,outcome,[12],inactive
same,outcome,[13],inactive
CCn1c2ccccc2c2cc(N)ccc21,outcome,[1],inactive
same,outcome,[2],inactive
same,outcome,[3],inactive
same,outcome,[6],inactive
same,outcome,[5],inactive
same,AC50,[14],0.405 µM (active)
same,AC50,[15],2.03 µM (active)
same,AC50,[16],27.1 µM (active)
same,AC50,[10],19.3 µM (active)
same,AC50,[13],9.32 µM (active)
CC(=O)OCCC(C)CC(C)(C)C (centres undefined),outcome,[1],inactive
same,outcome,[2],inactive
same,outcome,[3],inactive
same,outcome,[5],inactive
O=C(O)c1cn(-c2ccc(F)cc2)c2cc(N3CCNCC3)c(F)cc2c1=O,outcome,[1],inactive
same,outcome,[2],inactive
same,outcome,[3],inactive
same,outcome,[5],inactive
OC1OC[C@@H](O)[C@H](O)[C@H]1O (some centres undefined),outcome,[1],inactive
same,outcome,[2],inactive
same,outcome,[3],inactive
same,outcome,[5],inactive
OC[C@H]1O[C@H](O[C@]2(CCl)O[C@H](CCl)[C@@H](O)[C@@H]2O)[C@H](O)[C@@H](O)[C@H]1Cl,outcome,[1],inactive
same,outcome,[2],inactive
same,outcome,[3],inactive
same,outcome,[4],inactive
same,outcome,[6],inactive
same,outcome,[5],inactive
CCCCCCCCCCCCCCCCCC(=O)OCC(CC)CCCC (centres undefined),outcome,[1],inactive
same,outcome,[2],inactive
same,outcome,[3],inactive
same,outcome,[4],inactive
same,outcome,[5],inactive
CCc1c(C)cc(N)c(CC)c1N,outcome,[1],inactive
same,outcome,[2],inactive
same,outcome,[3],inactive
same,outcome,[6],inactive
same,outcome,[5],inactive
same,outcome,[12],inactive
CC(C)c1ccc(C(C)C)cc1,outcome,[1],inactive
same,outcome,[2],inactive
same,outcome,[3],inactive
same,outcome,[5],inactive
N#Cc1ccc(CC(=NNC(=O)Nc2ccc(OC(F)(F)F)cc2)c2cccc(C(F)(F)F)c2)cc1,outcome,[1],inactive
same,outcome,[2],inactive
same,outcome,[3],inactive
same,outcome,[6],inactive
same,outcome,[5],inactive
O=[N+]([O-])c1cc(C(F)(F)F)ccc1Cl,outcome,[1],inactive
same,outcome,[2],inactive
same,outcome,[3],inactive
same,outcome,[6],inactive
same,outcome,[5],inactive
same,outcome,[10],inactive
same,AC50,[12],35 µM (active)
C[C@H]1C[C@@H]2[C@H]([C@@H](O)C[C@@]3(C)[C@H]2CC[C@]3(O)C(=O)CO)[C@@]2(C)C=CC(=O)C=C12,AC50,[1],3.1 µM (active) and 1.1 µM (active)
same,outcome,[2],inactive
same,outcome,[3],inactive
same,outcome,[5],inactive
